From PubChem BioAssay AID651871 (Sanford-Burnham Center for Chemical Genomics, 2012)
Values joined by “and” are separate entries in the source; they are usually repeats but may differ in a detail not shown here. Equal entries are not always repeated.

Test system: HL-1
Assay: protection of cardiomyocytes from stress damage, SAR follow-up, cell-based, panel, H9c2 and HL-1, ATP luminescence, set 2 (AID 651871);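 also: cells exposed to stressor for 2 h before ATP readout; reference of the scale not given here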
Conditions: H9c2/HL-1 cardiomyocytes, 2-deoxyglucose stress, with 2-deoxyglucose, run 15, at 19.8 µM (top of the series)

With `COc1ccc2c(c1OC)C(=O)N1c3ccccc3C(=O)N(Cc3cccc(Cl)c3Cl)C21` (stereo unspecified) as the molecule, how does the activity (protection/inhibition) read?
Its activity (protection/inhibition) is 69.2% and 28.8%.
